# Laboratory results reported in PubChem BioAssay AID435019 (Southern Research Specialized Biocontainment Screening …, 2010).
# About 1,200 (52%) of roughly 2,300 compounds were called active. How the calls were made is not given here. So high a share suggests a set chosen from earlier hits. The list shows a part of the results. Potency and affinity values are given separately.
# Experiment: mammalian cell cytotoxicity, dose response, cytotoxicity control for M. tuberculosis inhibitor project (AID 435019);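 further: 0% = background wells and 100% = vehicle-treated cells; lower values mean fewer viable cells so more cytotoxicity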
# Conditions: cytotoxicity counter-screen; series mostly up to 40 µM; viability: at the top concentration
row,Structure (SMILES),viability
1,CCOC(=O)COc1ccc2c(c1)C(=O)CC(C)(c1cccnc1)O2 (centres undefined),102% (inactive)
2,Nc1ccc2oc(-c3cccs3)nc2c1,95.4% (inactive)
3,CCOC(=O)c1ccc(N=C(CC)c2c(O)n(C)c(=O)n(C)c2=O)cc1,90.3% (inactive)
4,COc1cc(C)ccc1OCCOc1c(C)cc(Cl)cc1Cl,86.2% (inactive)
5,C=CCc1cc(C)ccc1OCCCC(C(=O)OCC)C(=O)OCC,97.1% (inactive)
6,C[Se]C[C@@H](N)C(=O)O,101% (inactive)
7,Cc1nc2sccn2c1-c1nc(-c2cc3ccccc3o2)cs1,86.8% (inactive)
8,Cc1ccc(NC(=O)COC(=O)CCc2c[nH]c3ccccc23)cc1[N+](=O)[O-],92.4% (inactive)
9,C[C@@H]1CN([C@H](C)CO)C(=O)c2cc(NC(=O)Nc3ccc(C(F)(F)F)cc3)ccc2O[C@H]1CN(C)S(=O)(=O)c1cccs1,91.9% (inactive)
10,CCOC(=O)CSc1cc(=O)n(C)c2cc(Cl)ccc12,96.9% (inactive)
11,O=C(CSc1nc2ccccc2[nH]1)N1c2ccccc2Sc2ccccc21,81.8% (inactive)
12,O=c1cc(O)c2sc3nc(-c4cccnc4)cc(C(F)(F)F)c3c2[nH]1,92.6% (inactive)
13,CC(C)c1ccc(-c2nn(-c3ccccc3)cc2C(=O)NCC2CCCO2)cc1 (centres undefined),86.4% (inactive)
14,COc1ccc(-c2cn3cc([N+](=O)[O-])ccc3n2)cc1OC,96.1% (inactive)
15,C=CCOc1ccc(/C=N/O)cc1Cl,84.8% (inactive)
16,Cc1ccc(/C=C/S(=O)(=O)NCC(=O)OCC(=O)Nc2c(F)cccc2F)cc1,91.2% (inactive)
17,O=C(Nc1cccc(Cl)c1)N1CCN(C/C=C/c2ccccc2)CC1,84.9% (inactive)
18,CC1(C)c2cc(Cl)ccc2-n2c1cc(O)c(-c1ccccc1)c2=O,88.4% (inactive)
19,O=c1[nH]c(CSc2cccc[n+]2[O-])nc2ccccc12,93.4% (inactive)
20,O=C(OCc1ccccc1)/C(=C(\O)c1ccccc1Br)c1ccc(-c2ccccc2)cn1,89.2% (inactive)
21,CCCc1cc(=O)[nH]c(SCC(=O)N2CCCC2=O)n1,95.3% (inactive)
22,Cc1nc2ccc(OC(=O)c3ccccc3)cc2s1,86.3% (inactive)

row,Structure (SMILES),viability
1,Clc1ccc(-c2ccc(C=Nc3ccc(N4CCOCC4)cc3)o2)c(Cl)c1,95.9% (inactive)
2,O=C(CSc1nc2ccccc2nc1N1CCOCC1)N1CCN(c2ccccc2)CC1,89.7% (inactive)
3,CC(C)OC(=O)CSc1nc2ccccc2s1,95.2% (inactive)
4,C1=C(c2c[nH]c3ccccc23)CCNC1,88.5% (inactive)
5,COc1ccc(N2CN=C3SCC(=O)N3C2)cc1,99.6% (inactive)
6,CCn1nnc(-c2ccc(N)cc2)n1,94.1% (inactive)
7,Nc1ccc(CCc2ccc(N)cc2)cc1,93.5% (inactive)
8,Cc1cc2cc(CNC(=O)NC3CCCCC3)ccc2[nH]1,89% (inactive)
9,O=C(/C=C/c1ncc(C(F)(F)F)cc1Cl)OCc1ccccc1,100% (inactive)
10,Cc1ccc(-c2nnc(NCc3nc4ccccc4[nH]3)c3ccccc23)cc1S(=O)(=O)N1CCCCC1,81.5% (inactive)
11,Cc1ccc(NC(=O)COc2ccc(-n3ccnc3)cc2)cc1Cl,98% (inactive)
12,CCNCC(=O)N1c2ccccc2CCc2ccc(NC(=O)OC(C)C)cc21,82.4% (inactive)
13,CCc1c(C)sc(NC(=S)N2CCN(CC)CC2)c1C(=O)OC,83.2% (inactive)
14,COC(=O)c1c(NC(=O)C(=O)N2CCCC2)sc2c1CC(C)(C)OC2,89.7% (inactive)
15,Cc1ccc(N=Nc2c(C)[nH]n(C(N)=S)c2=O)cc1,83.6% (inactive)
16,O=C1NCCC/C1=N\Nc1ccc(Br)cc1,94.1% (inactive)
17,COC(=O)CNC(=O)CSc1nc2sc(-c3ccccc3)cc2c(=O)n1-c1ccccc1,90.4% (inactive)
18,Cc1ccc(NC(=O)c2sccc2-n2cccc2)c(C)c1,93.2% (inactive)
19,CCCCCCCCCCOC(=O)Cn1c(COc2ccc(Cl)cc2)[n+](C)c2ccccc21,93.5% (inactive)
20,Nc1nonc1C(=O)NCCNCc1c(OCc2ccccc2F)ccc2ccccc12,94% (inactive)
21,Cn1ccnc1C(O)c1cc(C(C)(C)C)c(O)c(C(C)(C)C)c1 (centres undefined),89% (inactive)
22,C(=N\Nc1nc(-c2ccccc2)cs1)/c1ccncc1,88.6% (inactive)

row,Structure (SMILES),viability
1,Cc1cccc(NC(=O)CCSc2nnc(Cc3ccccc3)o2)c1,99.5% (inactive)
2,COC(=O)c1cccc(OC(N)=O)c1,97.2% (inactive)
3,c1ccc(Cn2c3ccccc3c3nnc(SCCN4CCCCC4)nc32)cc1,88.8% (inactive)
4,CC(=O)c1c(C)n(C)c2ccc(OC(=O)c3ccc([N+](=O)[O-])cc3)cc12,93.6% (inactive)
5,COC(=O)CSc1ncnc2c1cnn2-c1ccc(C)cc1C,97.7% (inactive)
6,NC(=S)N/N=C/c1ccc(-c2ccccc2)o1,95.2% (inactive)
7,CCc1n[nH]c(=S)n1/N=C/c1ccc(-c2ccc(Br)cc2)o1,85.9% (inactive)
8,CCOC(=O)c1ccc(-c2c(-c3ccc4c(c3)OCO4)noc2C)cc1F,85.7% (inactive)
9,Cc1onc(-c2ccccc2Cl)c1C(=O)Oc1cccc2cccnc12,84.4% (inactive)
10,O=c1c(C=Nc2ccc(Oc3ccccc3)cc2)c[nH]n1-c1cccc(Cl)n1,94.6% (inactive)
11,Cc1nc2scc(-c3cccs3)c2c(=O)n1-n1cccc1,94.5% (inactive)
12,O=C(O)/C=C/C(=O)Nc1ccc(-c2ccccc2)cc1,102% (inactive)
13,Cc1ccc(S(=O)(=O)CNC(=S)c2ccc3ccccc3c2)cc1,87% (inactive)
14,O=[N+]([O-])c1cc(C=Nc2ccc3ccccc3c2)ccc1Br,102% (inactive)
15,Cc1ccc(N2CCN(C(=O)c3cn(CC4CCCCC4)nn3)C(C)C2)cc1 (centres undefined),85.7% (inactive)
16,O=c1c2ccccc2nc(/C=C/c2ccccc2)n1-c1ccc(O)cc1,81.8% (inactive)
17,CCCC1CCC(C(=O)Nn2c(C)nc3ccccc3c2=O)CC1 (centres undefined),82.5% (inactive)
18,Cc1ccc2[nH]c(C(=O)NN=C3CCCCC3)c(-c3ccccc3)c2c1,88.9% (inactive)
19,CCc1cc(C(=O)Nc2ccc(C)cc2Br)cs1,92.9% (inactive)
20,C/C(=N\NC(=O)COc1ccc(C)cc1Br)c1cc([N+](=O)[O-])cs1,91.1% (inactive)
21,COc1ccccc1N1C(=O)NC(=O)/C(=C/c2ccc([N+](=O)[O-])s2)C1=O,92.6% (inactive)
22,Cc1cccc(CSc2nc3c(c(-c4cccs4)c2C#N)CN(C)CC3)c1,95.7% (inactive)

row,Structure (SMILES),viability
1,COc1cc(/C=N/NC(=O)COc2ccc(C)cc2)ccc1OC(=O)c1cccs1,99.4% (inactive)
2,CCCCCCOc1ccc(/C=C/C(=O)N2CCOCC2)cc1OC,87% (inactive)
3,CC[N+](C)(CC)CCCCOc1ccc2c(c1)C(=O)c1cc(OCCCC[N+](C)(CC)CC)ccc1-2,98.3% (inactive)
4,CCCOc1ccc(-c2cnc(SCC(N)=O)nc2N)cc1,94.2% (inactive)
5,O=C(/C=C/c1ccco1)Oc1ccc(C(=S)N2CCOCC2)cc1,92.7% (inactive)
6,COc1ccc(NC(=O)NC(C)C2CC3CCC2C3)cc1 (centres undefined),88.8% (inactive)
7,Nc1ccc(-c2nc3nc(N)nc(N)c3nc2-c2ccc(N)cc2)cc1,86.7% (inactive)
8,CN1CCN(C(=O)/C=C/c2cn(-c3ccccc3)nc2-c2ccc3c(c2)OCCO3)CC1,91.2% (inactive)
9,Cc1ccc(C(=O)COC(=O)C2CC(=O)N(c3nc(-c4ccccc4)cs3)C2)cc1C (centres undefined),87.5% (inactive)
10,CCCCCCCCNC(=O)CCNC(=O)c1ccc(C(C)(C)C)cc1,83.2% (inactive)
11,CCCCCCCCCCCCCCCC(=O)NCCO,98.4% (inactive)
12,CCc1ccc(NC(=O)c2ccc(C3SCC(=O)N3CCc3ccccc3)cc2)cc1 (centres undefined),91.9% (inactive)
13,O=C1N[C@@H](Cc2ccccc2)C(=O)N2[C@H]3Nc4ccccc4[C@@]3([C@]34C[C@H]5C(=O)N[C@@H](Cc6ccccc6)C(=O)N5[C@H]3Nc3ccccc34)C[C@@H]12,86.8% (inactive)
14,CCOC(=O)CSc1nc(C)c(C(=O)OCC)s1,97.8% (inactive)
15,Cc1cc(C2N=C(N)Nc3nc4ccccc4n32)c(C)n1-c1ccccc1Cl (centres undefined),90.1% (inactive)
16,CN1OC(COC(=O)c2ccc(Cl)cc2Cl)CC1c1ccccc1 (centres undefined),94.3% (inactive)
17,CCC(C)Nc1nc2c(C)cccn2c(=O)c1C=Nc1ccc(OC)cc1 (centres undefined),91.5% (inactive)
18,CC(=O)O[C@H]1C[C@@]2(C)[C@@H](C[C@@H](O)[C@H]3[C@@]4(C)CC[C@@H](O)[C@@H](C)[C@@H]4CC[C@@]32C)/C1=C(\CCC=C(C)C)C(=O)O,99.3% (inactive)
19,CN(CCCC1CCCC1)C(=O)CCc1nnc(-c2ccccc2)o1,83.9% (inactive)
20,O=C(Nc1ccc2nsnc2c1)NC1CCCCC1,104% (inactive)
21,COC(=O)c1ccc(-c2ncc(-c3cccc4ccccc34)o2)cc1,95.6% (inactive)
22,COc1cc(C)c(/C=C/C(C)=C/C=C/C(C)=C/C(=O)O)c(C)c1C,88.1% (inactive)

row,Structure (SMILES),viability
1,CC1(C)OC(=O)C(=NNc2ccc(Cl)cc2)C(=O)O1,94.5% (inactive)
2,CCn1c(SCC(=O)OC2CCCCC2)nc2ccccc2c1=O,95.4% (inactive)
3,Cc1ccc(NC(=O)c2cnc(SCC(=O)NCC3CCCO3)n(C)c2=O)cc1C (centres undefined),90.9% (inactive)
4,Cn1c(CNc2nc(-c3ccccc3)cs2)nnc1SCC(=O)OC1CCCCC1,101% (inactive)
5,CCOc1ccc(NC(=S)Nc2cc(-c3ccccc3)[nH]n2)cc1,86.4% (inactive)
6,CCCc1ncc(CN2CCCC(C(=O)Nc3ccc(-c4cccc(OC)c4)cc3)C2)cn1 (centres undefined),81.7% (inactive)
7,CCCc1ccc(NC(=O)C2CCN(c3cnccn3)CC2)cc1,95.8% (inactive)
8,Cc1ccc(C)c(N2CCN(C(=O)c3ccc4nc(N5CCOCC5)sc4c3)CC2)c1,84.8% (inactive)
9,Cc1cc(C)c2nc(N3CCCC(C(=O)N4CCN(c5ncccn5)CC4)C3)sc2c1 (centres undefined),82.1% (inactive)
10,C[C@]12CCC(=O)C[C@@H]1CC[C@@H]1[C@@H]2CC[C@]2(C)C=CC[C@@H]12,92.2% (inactive)
11,NC(=O)N1CCC2(CC1)NC(=O)N(c1ccccc1)N2,91.9% (inactive)
12,Cc1cc(C)nc(-n2nc(C)cc2NC(=O)CN2CCC(C)CC2)n1,91.8% (inactive)
13,O=C(c1cc2cc(F)ccc2[nH]1)N(Cc1cccnc1)CC1CCCN(C2CCCCC2)C1 (centres undefined),84.5% (inactive)
14,CC1(CCc2ccccc2)NC(=S)N(c2ccc(Cl)cc2)N1 (centres undefined),89.4% (inactive)
15,COC(=O)CSc1nnc(CNc2ccc(Cl)cc2)n1-c1ccccc1,94.6% (inactive)
16,O=C(C[n+]1ccc(C(=O)N/N=C/c2ccc(O)cc2)cc1)c1ccccc1,103% (inactive)
17,Nc1cc([N+](=O)[O-])cc2oc(-c3ccccc3)cc12,83.1% (inactive)
18,COc1ccccc1-n1cc2c([N+](=O)[O-])cc([N+](=O)[O-])cc2n1,103% (inactive)
19,CCCCNc1nc(N(C)c2ccccc2)nc(-n2ccnc2)n1,85.3% (inactive)
20,COC(=O)c1ccc(CSc2nc3cc(Cl)ccc3o2)cc1,101% (inactive)
21,O=C(CSc1nc2cc(Cl)ccc2o1)c1cccs1,96.2% (inactive)
